Experimental data taken from PubChem BioAssay (NCI).
Compounds without any hit were thinned out: in the full panel of roughly 83,000, 20% have a hit.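 Method: cells in 96-well plates; compound added at one concentration; 48 h incubation; percent growth measured; values under 10 scored active.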 The source made the active and inactive calls.

Columns and labels:
Experiment in all cases: NCI-60 one-dose screen, 48 h (100 = growth as untreated, 0 = no growth, -100 = all killed)
Conditions in all cases: 10 µM unless noted
SR leukemia = tested on: SR leukemia
RPMI-8226 leukemia = tested on: RPMI-8226 leukemia
OVCAR-8 ovarian = tested on: OVCAR-8 ovarian
OVCAR-5 ovarian = tested on: OVCAR-5 ovarian
OVCAR-4 ovarian = tested on: OVCAR-4 ovarian
SK-OV-3 ovarian = tested on: SK-OV-3 ovarian
IGROV1 ovarian = tested on: IGROV1 ovarian
OVCAR-3 ovarian = tested on: OVCAR-3 ovarian
HS 578T breast = tested on: HS 578T breast
NCI/ADR-RES ovarian = tested on: NCI/ADR-RES ovarian
T-47D breast = tested on: T-47D breast
BT-549 breast = tested on: BT-549 breast
MDA-MB-435 melanoma = tested on: MDA-MB-435 melanoma
SW-620 colon = tested on: SW-620 colon
MCF7 breast = tested on: MCF7 breast
HCT-116 colon = tested on: HCT-116 colon
HCC-2998 colon = tested on: HCC-2998 colon
KM12 colon = tested on: KM12 colon

Measured: growth

N/C(=N\C(N)=N\c1nc2ccccc2s1)c1cnccn1
active: SR leukemia 0% | IGROV1 ovarian -1.19% | OVCAR-3 ovarian 3.95% | MDA-MB-435 melanoma 4.7% | HCT-116 colon 8.53% | KM12 colon 8.11%
inactive: RPMI-8226 leukemia 13.3% | OVCAR-8 ovarian 28.1% | OVCAR-5 ovarian 60.1% | OVCAR-4 ovarian 14.9% | SK-OV-3 ovarian 12.9% | HS 578T breast 49% | NCI/ADR-RES ovarian 61.7% | T-47D breast 18.2% | BT-549 breast 38.3% | SW-620 colon 11.4% | MCF7 breast 11.4% | HCC-2998 colon 18.5%

CC(=O)Nc1ccc(-c2ccc3c(c2)NC(=O)/C3=C\c2ccc[nH]2)cc1
active: MCF7 breast 9.83%
inactive: SR leukemia 36.5% | RPMI-8226 leukemia 94.4% | OVCAR-8 ovarian 99.8% | OVCAR-5 ovarian 73% | OVCAR-4 ovarian 102% | SK-OV-3 ovarian 121% | IGROV1 ovarian 96.6% | OVCAR-3 ovarian 104% | HS 578T breast 110% | NCI/ADR-RES ovarian 96.7% | T-47D breast 37.5% | BT-549 breast 83.5% | MDA-MB-435 melanoma 90.6% | SW-620 colon 96.4% | HCT-116 colon 104% | HCC-2998 colon 104% | KM12 colon 45.4%

CCCCCN1C=C/C(=C\C(=O)N(C)c2ccc(Oc3ccccc3)cc2)c2ccccc21
inactive: SR leukemia 82.1% | RPMI-8226 leukemia 68.6% | OVCAR-8 ovarian 80.3% | OVCAR-5 ovarian 92.9% | OVCAR-4 ovarian 58.3% | SK-OV-3 ovarian 87.3% | IGROV1 ovarian 58.1% | OVCAR-3 ovarian 83.6% | HS 578T breast 99.5% | NCI/ADR-RES ovarian 100% | T-47D breast 54.1% | BT-549 breast 91.4% | MDA-MB-435 melanoma 91.4% | SW-620 colon 84.3% | MCF7 breast 66.7% | HCT-116 colon 58.7% | KM12 colon 90.5%

C#CCNC(=O)[C@H](Cc1ccccc1)NC(=O)[C@]12CC[C@@H](C(=C)C)[C@@H]1[C@H]1CC[C@@H]3[C@@]4(C)CCC(=O)C(C)(C)[C@@H]4CC[C@@]3(C)[C@]1(C)CC2
inactive: SR leukemia 42% | RPMI-8226 leukemia 38% | OVCAR-8 ovarian 86.8% | OVCAR-5 ovarian 87.1% | OVCAR-4 ovarian 81.6% | SK-OV-3 ovarian 84.7% | IGROV1 ovarian 89.1% | OVCAR-3 ovarian 62.9% | HS 578T breast 85.1% | NCI/ADR-RES ovarian 79.8% | T-47D breast 49.8% | BT-549 breast 104% | MDA-MB-435 melanoma 85% | SW-620 colon 64.8% | MCF7 breast 56% | HCC-2998 colon 80.8% | KM12 colon 61.5%

COc1ccc(C(=O)c2cc(OC)c(OC)c(OC)c2)cc1O
inactive: RPMI-8226 leukemia 12.7% | OVCAR-8 ovarian 14.1% | OVCAR-5 ovarian 31.8% | OVCAR-4 ovarian 30.6% | SK-OV-3 ovarian 37.2% | IGROV1 ovarian 16.2% | HS 578T breast 28.8% | T-47D breast 54.7% | BT-549 breast 12% | SW-620 colon 22.3%
active: SR leukemia 7.02% | OVCAR-3 ovarian -6.73% | NCI/ADR-RES ovarian -32.3% | MDA-MB-435 melanoma -41.1% | MCF7 breast 6.25% | HCT-116 colon 4.24% | KM12 colon 9.38%

CCCCCCCCOc1ccc(/C=N/Nc2cc(C)nc3ccc(Br)cc23)cc1
inactive: RPMI-8226 leukemia 36.6% | OVCAR-8 ovarian 46.4% | OVCAR-5 ovarian 101% | SK-OV-3 ovarian 104% | IGROV1 ovarian 62.5% | OVCAR-3 ovarian 67.1% | HS 578T breast 64.1% | NCI/ADR-RES ovarian 65.1% | T-47D breast 80.9% | BT-549 breast 95.6% | MDA-MB-435 melanoma 64.7% | MCF7 breast 15.8% | HCC-2998 colon 89.8% | KM12 colon 57%
active: SR leukemia -14.3% | OVCAR-4 ovarian -1.74% | SW-620 colon 8.02%

C=C1C(=O)O[C@H]2[C@H]1CC/C(CNC(=O)C(C)c1ccc(CC(C)C)cc1)=C\CC[C@@]1(C)O[C@@H]21 (stereo partly drawn)
inactive: OVCAR-5 ovarian 57.3% | OVCAR-4 ovarian 29.3% | SK-OV-3 ovarian 88.1% | HS 578T breast 25.4% | NCI/ADR-RES ovarian 55.3% | KM12 colon 57.8%
active: SR leukemia 8.13% | RPMI-8226 leukemia -21% | OVCAR-8 ovarian -32.5% | IGROV1 ovarian -36% | OVCAR-3 ovarian -87.9% | T-47D breast -46.3% | BT-549 breast -39.5% | MDA-MB-435 melanoma 0.546% | SW-620 colon -59% | MCF7 breast 4.24% | HCT-116 colon -87.8%

C=C(C)[C@@H]1CC[C@]2(C(=O)N3CCN(C)CC3)CC[C@]3(C)[C@H](CC[C@@H]4[C@@]5(C)C/C(=C/c6cccnc6)C(=O)C(C)(C)[C@@H]5CC[C@]43C)[C@@H]12
inactive: SR leukemia 19.9% | RPMI-8226 leukemia 21.2% | OVCAR-8 ovarian 56.2% | OVCAR-5 ovarian 100% | OVCAR-4 ovarian 49.2% | SK-OV-3 ovarian 83.8% | IGROV1 ovarian 96% | OVCAR-3 ovarian 57.5% | HS 578T breast 76.4% | NCI/ADR-RES ovarian 64.2% | T-47D breast 54.2% | BT-549 breast 83.2% | MDA-MB-435 melanoma 69.4% | SW-620 colon 48.1% | MCF7 breast 27.2% | HCT-116 colon 25.3% | KM12 colon 54.7%

CC(C)(C)CC(C)(C)n1nnnc1C(NC12CC3CC(CC(C3)C1)C2)c1ccccc1 (stereo not drawn)
inactive: SR leukemia 80.3% | RPMI-8226 leukemia 68.8% | OVCAR-8 ovarian 96% | OVCAR-5 ovarian 103% | OVCAR-4 ovarian 88.4% | SK-OV-3 ovarian 120% | IGROV1 ovarian 87.1% | OVCAR-3 ovarian 98.1% | HS 578T breast 99.9% | NCI/ADR-RES ovarian 86.1% | T-47D breast 73.5% | BT-549 breast 93.2% | MDA-MB-435 melanoma 98.3% | SW-620 colon 98.9% | MCF7 breast 88.9% | HCT-116 colon 66.8% | HCC-2998 colon 104% | KM12 colon 101%

CCOc1cccc(-c2nc(N)nc(Nc3ccccc3SSc3ccccc3Nc3nc(N)nc(-c4cccc(OCC)c4)n3)n2)c1
active: SR leukemia 7.62%
inactive: RPMI-8226 leukemia 56.4% | OVCAR-8 ovarian 59.9% | OVCAR-5 ovarian 99.7% | OVCAR-4 ovarian 71.7% | SK-OV-3 ovarian 125% | IGROV1 ovarian 62.6% | OVCAR-3 ovarian 80.2% | HS 578T breast 69.2% | NCI/ADR-RES ovarian 19% | T-47D breast 44.5% | BT-549 breast 78.7% | MDA-MB-435 melanoma 88.8% | SW-620 colon 76.4% | MCF7 breast 70.1% | HCT-116 colon 57.2% | KM12 colon 40.6%

COc1ccccc1/C(C)=N/NC(=O)CSc1nc2ccccc2c(=O)n1Cc1ccc(S(N)(=O)=O)cc1
inactive: SR leukemia 96.1% | RPMI-8226 leukemia 99.5% | OVCAR-8 ovarian 98.7% | OVCAR-5 ovarian 97.9% | OVCAR-4 ovarian 94.9% | SK-OV-3 ovarian 115% | IGROV1 ovarian 102% | OVCAR-3 ovarian 108% | HS 578T breast 85.4% | NCI/ADR-RES ovarian 99.5% | T-47D breast 97.6% | BT-549 breast 99.3% | MDA-MB-435 melanoma 103% | SW-620 colon 100% | MCF7 breast 89.2% | HCT-116 colon 95.9% | HCC-2998 colon 95.9% | KM12 colon 102%

COC(=O)CNC(=O)[C@]12CCC(C)(C)C[C@H]1C1=CC[C@@H]3[C@@]4(C)Cc5c([nH]c6ccccc56)C(C)(C)[C@@H]4CC[C@@]3(C)[C@]1(C)CC2
inactive: SR leukemia 83.3% | RPMI-8226 leukemia 77% | OVCAR-8 ovarian 85.2% | OVCAR-5 ovarian 95.4% | OVCAR-4 ovarian 77% | SK-OV-3 ovarian 82.6% | IGROV1 ovarian 104% | OVCAR-3 ovarian 93% | HS 578T breast 87.5% | NCI/ADR-RES ovarian 89.6% | T-47D breast 57.1% | BT-549 breast 102% | MDA-MB-435 melanoma 97.8% | SW-620 colon 88.8% | MCF7 breast 79.9% | HCC-2998 colon 103% | KM12 colon 92.3%

O=[N+]([O-])c1ccc(NC(=S)N/N=C/c2cc3ccccc3n3nnnc23)cc1
inactive: RPMI-8226 leukemia 47.7% | OVCAR-8 ovarian 71.2% | OVCAR-5 ovarian 79.6% | OVCAR-4 ovarian 63.8% | SK-OV-3 ovarian 73.7% | IGROV1 ovarian 54.5% | OVCAR-3 ovarian 14.3% | HS 578T breast 67% | NCI/ADR-RES ovarian 51.7% | T-47D breast 46.5% | BT-549 breast 80.4% | MDA-MB-435 melanoma 82.4% | SW-620 colon 24.4% | MCF7 breast 13.8% | HCT-116 colon 61.3% | KM12 colon 66.9%
active: SR leukemia 4.33%

Cc1cc2c(C(=O)NCC#N)cccc2n1-c1nc2c(c(NCc3ccccc3)n1)CCCC2
inactive: HS 578T breast 12%
active: SR leukemia 4.15% | RPMI-8226 leukemia 5.03% | OVCAR-8 ovarian 8.66% | OVCAR-5 ovarian 1.88% | OVCAR-4 ovarian -8.8% | SK-OV-3 ovarian -6.94% | IGROV1 ovarian -22.1% | OVCAR-3 ovarian -59.9% | NCI/ADR-RES ovarian 1.16% | T-47D breast -16.6% | BT-549 breast -34.8% | MDA-MB-435 melanoma -59.8% | SW-620 colon 2.79% | MCF7 breast 1.12% | HCT-116 colon -14.4% | KM12 colon -38.7%

COc1cc2oc(-c3cccc(C(=O)Nc4ccccc4)c3)cc(=O)c2c(O)c1OC
active: OVCAR-4 ovarian -20.2%
inactive: SR leukemia 95.7% | RPMI-8226 leukemia 83.5% | OVCAR-8 ovarian 15.4% | OVCAR-5 ovarian 94.4% | SK-OV-3 ovarian 15% | IGROV1 ovarian 85.4% | OVCAR-3 ovarian 70.1% | HS 578T breast 11.1% | NCI/ADR-RES ovarian 79.1% | T-47D breast 55.8% | BT-549 breast 60.1% | MDA-MB-435 melanoma 58.3% | SW-620 colon 94.3% | MCF7 breast 78.1% | HCC-2998 colon 89.7% | KM12 colon 57.8%

CCc1c(Cl)nc(N)nc1Nc1ccc(C)c(C)c1
inactive: SR leukemia 73% | RPMI-8226 leukemia 104% | OVCAR-8 ovarian 102% | OVCAR-5 ovarian 110% | OVCAR-4 ovarian 98% | SK-OV-3 ovarian 109% | IGROV1 ovarian 97.4% | OVCAR-3 ovarian 116% | HS 578T breast 97.9% | NCI/ADR-RES ovarian 99.2% | T-47D breast 91.2% | BT-549 breast 106% | MDA-MB-435 melanoma 99.6% | SW-620 colon 102% | MCF7 breast 83.1% | HCC-2998 colon 101% | KM12 colon 99.2%

CCOc1ccc(/C=N/Nc2cc(C)nc3ccc(Br)cc23)cc1
active: SR leukemia 2.09%
inactive: RPMI-8226 leukemia 71.4% | OVCAR-8 ovarian 90.6% | OVCAR-5 ovarian 89.2% | OVCAR-4 ovarian 91.8% | SK-OV-3 ovarian 90.8% | IGROV1 ovarian 96.2% | OVCAR-3 ovarian 105% | HS 578T breast 101% | NCI/ADR-RES ovarian 81.8% | T-47D breast 89.2% | BT-549 breast 91.3% | MDA-MB-435 melanoma 92.6% | SW-620 colon 55.2% | MCF7 breast 75.8% | HCC-2998 colon 100% | KM12 colon 84.6%
